# Results from paper PMC6451091, “NextPBM: a platform to study cell-specific transcription factor binding and cooperativity”.
# Whole data set: some 3,700 sequences, median “z-score” near 4, cut for the highest 2% near 8.4. The list comes from a sample in which the highest values are over-represented; it also holds similar and randomly drawn sequences.
# Experiments:
# PU.1 (IVT) [1] = target: PU.1 (IVT) (UniProt P17947 1-270); assay: protein-binding microarray (PBM); 20 mM HEPES pH 7.9, 100 mM NaCl, 1 mM DTT, 0.2 mg/mL BSA, 0.02% Triton X-100, 2% milk, 0.4 mg/mL salmon testes DNA; 1 h; temperature not stated; high values mean tight binding; details: dsDNA, one strand shown
# How it was run: (§1)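 Full-length untagged PU.1 was made by coupled human in vitro transcription/translation. It was bound for 1 h to custom double-stranded DNA microarrays carrying 20-bp genomic sites and single-nucleotide variants, 10 probes per site (5 per orientation). The binding buffer was HEPES pH 7.9 with 100 mM NaCl, 2% milk and salmon testes DNA. Bound protein was detected with anti-PU.1 and then a fluorescent secondary antibody. Binding is a z-score from scanned fluorescence after linear-regression normalisation.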
# PU.1 (IVT) [2] = target: PU.1 (IVT) (UniProt P17947 1-270); assay: as above; details: dsDNA, one strand shown; remark: listed apart in the source
# How it was run: as §1
Sequence,binding signal (PU.1 (IVT) [1]) [z-score],binding signal (PU.1 (IVT) [2]) [z-score]
GCCTAGCACCGAAAGGGGAAGTGCTAAAAGTGCTAGGTCTTGATTCGCTTGACGCTGCTG,6.97,–
GCCTAGCACGAAAGGAGGAAGTGGAGGGTGTGCTAGGTCTTGATTCGCTTGACGCTGCTG,–,5.92
GCCTAGCACCAAAAAAGGAAGTGGCTGTGGTGCTAGGTCTTGATTCGCTTGACGCTGCTG,5.51,–
GCCTAGCACCAAAAAGGGAAGTGGAAGCTGTGCTAGGTCTTGATTCGCTTGACGCTGCTG,–,6.2
GCCTAGCACGAAAAGGGGAAGTGCTGGGGGTGCTAGGTCTTGATTCGCTTGACGCTGCTG,7.77,–
GCCTAGCACCAAAAGCGGAAGTGGTGCCTGTGCTAGGTCTTGATTCGCTTGACGCTGCTG,8.56,–
GCCTAGCACGAAAAGCGGAAGTGGTGTGGGTGCTAGGTCTTGATTCGCTTGACGCTGCTG,8.61,–
GCCTAGCACAAAAAAAGGAAAGGAAAGTAGTGCTAGGTCTTGATTCGCTTGACGCTGCTG,1.27,–
GCCTAGCACAAAATGAGGAAGTACCCTCTGTGCTAGGTCTTGATTCGCTTGACGCTGCTG,8.28,–
GCCTAGCACAAAATGAGGAAGTGAACAAAGTGCTAGGTCTTGATTCGCTTGACGCTGCTG,8.02,–
GCCTAGCACAAAAGGAGGAAGTTGGTTGGGTGCTAGGTCTTGATTCGCTTGACGCTGCTG,7.62,–
GCCTAGCACAAAATGAGGAACTGCTGTCTGTGCTAGGTCTTGATTCGCTTGACGCTGCTG,6.9,–
GCCTAGCACAAAATGAGGAAGTGCATTGAGTGCTAGGTCTTGATTCGCTTGACGCTGCTG,8.07,–
GCCTAGCACAAAATGAGGAAGTGCTTCTAGTGCTAGGTCTTGATTCGCTTGACGCTGCTG,8.37,–
GCCTAGCACAAAATGAGGAAGTTGGATGGGTGCTAGGTCTTGATTCGCTTGACGCTGCTG,8.35,–
GCCTAGCACAAAATGAGGAAGTGTGATTAGTGCTAGGTCTTGATTCGCTTGACGCTGCTG,7.8,–
GCCTAGCACAAATAGAGGAAGTGGAATGGGTGCTAGGTCTTGATTCGCTTGACGCTGCTG,7.2,–
GCCTAGCACAAAATGAGGAAGTAATTCCTGTGCTAGGTCTTGATTCGCTTGACGCTGCTG,8.66,–
GCCTAGCACAAAATGAGGAAGTGACTTTGGTGCTAGGTCTTGATTCGCTTGACGCTGCTG,8.87,–
GCCTAGCACAAAATGAGGAAGTGAGCTAAGTGCTAGGTCTTGATTCGCTTGACGCTGCTG,7.94,–
GCCTAGCACACAATGAGGAAGTGCTGGCCGTGCTAGGTCTTGATTCGCTTGACGCTGCTG,–,6.19

Sequence,binding signal (PU.1 (IVT) [1]) [z-score],binding signal (PU.1 (IVT) [2]) [z-score]
GCCTAGCACTAAAGGAGGAATTGAAACCAGTGCTAGGTCTTGATTCGCTTGACGCTGCTG,1.22,–
GCCTAGCACGCCAGGAGGAAGTGGAAATGGTGCTAGGTCTTGATTCGCTTGACGCTGCTG,4.22,–
GCCTAGCACGACAAGAGGAAGTGCAAGATGTGCTAGGTCTTGATTCGCTTGACGCTGCTG,4.87,–
GCCTAGCACATATGGAGGAAGTGGAACCCGTGCTAGGTCTTGATTCGCTTGACGCTGCTG,3.92,–
GCCTAGCACCTGCCAGGGAAGTGTAAGCAGTGCTAGGTCTTGATTCGCTTGACGCTGCTG,–,0.66
GCCTAGCACAAAAAGAAGAAGTGGGGCTTGTGCTAGGTCTTGATTCGCTTGACGCTGCTG,–,4.26
GCCTAGCACTGAAAGGGGAAGTCTTTTTAGTGCTAGGTCTTGATTCGCTTGACGCTGCTG,6.55,–
GCCTAGCACAAAATGAGGAAGTGGCTTTGGTGCTAGGTCTTGATTCGCTTGACGCTGCTG,8.37,–
GCCTAGCACAAAATGAGGAAGTGGAAGGGGTGCTAGGTCTTGATTCGCTTGACGCTGCTG,8.15,–
GCCTAGCACAAAATGAGGAAGTGCTGGCAGTGCTAGGTCTTGATTCGCTTGACGCTGCTG,8.14,–
GCCTAGCACTAAATGAGGAAGTGTGCTGTGTGCTAGGTCTTGATTCGCTTGACGCTGCTG,7.74,–
GCCTAGCACAAAAAGAGGAAGTGATGAGTGTGCTAGGTCTTGATTCGCTTGACGCTGCTG,8.92,–
GCCTAGCACAAAAAGAGGAAGTGATGACCGTGCTAGGTCTTGATTCGCTTGACGCTGCTG,8.84,–
GCCTAGCACAAAGAGAGGAAGTACAGTTTGTGCTAGGTCTTGATTCGCTTGACGCTGCTG,5.35,–
GCCTAGCACGAAAAGAGGAAGTGAGATGTGTGCTAGGTCTTGATTCGCTTGACGCTGCTG,8.73,–
GCCTAGCACAAAAAGAGGAAGTCTGGTGTGTGCTAGGTCTTGATTCGCTTGACGCTGCTG,8.02,–
GCCTAGCACGAAAAGAGGAAGTGTGAGATGTGCTAGGTCTTGATTCGCTTGACGCTGCTG,8.2,–
GCCTAGCACGAAAAGAGGAAGTGTGAGACGTGCTAGGTCTTGATTCGCTTGACGCTGCTG,7.97,–
GCCTAGCACAAAAAAAGGAAGTGATAGCCGTGCTAGGTCTTGATTCGCTTGACGCTGCTG,–,6.5
GCCTAGCACAAAAAAAGGAAGTGGACCGTGTGCTAGGTCTTGATTCGCTTGACGCTGCTG,–,6.55
GCCTAGCACAAGATGAGGAAGTGAGTGTAGTGCTAGGTCTTGATTCGCTTGACGCTGCTG,–,6.13

Sequence,binding signal (PU.1 (IVT) [1]) [z-score],binding signal (PU.1 (IVT) [2]) [z-score]
GCCTAGCACAAGAAGAGGAAGTGAGTGCTGTGCTAGGTCTTGATTCGCTTGACGCTGCTG,7.09,–
GCCTAGCACAAAAAGAGGAAGTCAGTTTGGTGCTAGGTCTTGATTCGCTTGACGCTGCTG,8.4,–
GCCTAGCACTTAATGAGGAAGTGCTGTCAGTGCTAGGTCTTGATTCGCTTGACGCTGCTG,6.5,–
GCCTAGCACTAGATGAGGAAGTACTGTGCGTGCTAGGTCTTGATTCGCTTGACGCTGCTG,–,6.57
GCCTAGCACTTTAACAGGAAGTGAAACCAGTGCTAGGTCTTGATTCGCTTGACGCTGCTG,–,4.61
GCCTAGCACCAAAAAGGGAAGTGGGTTGAGTGCTAGGTCTTGATTCGCTTGACGCTGCTG,7.02,–
GCCTAGCACTGAAACAGGAAGTGAGACCAGTGCTAGGTCTTGATTCGCTTGACGCTGCTG,6.68,–
GCCTAGCACGGAATAGGGAAGTGAAACTGGTGCTAGGTCTTGATTCGCTTGACGCTGCTG,–,6.68
GCCTAGCACGAAAAGGGGAACTGAAACTAGTGCTAGGTCTTGATTCGCTTGACGCTGCTG,6.15,–
GCCTAGCACAAAAAGAGGAAGTGCACAAGGTGCTAGGTCTTGATTCGCTTGACGCTGCTG,8.64,–
GCCTAGCACAAAAGGAGGAAGTGATCCCTGTGCTAGGTCTTGATTCGCTTGACGCTGCTG,6.77,–
GCCTAGCACAAAAAGAGGAAGTGCCCTGTGTGCTAGGTCTTGATTCGCTTGACGCTGCTG,8.56,–
GCCTAGCACAAAAGGAGGAAGTGAAAGTAGTGCTAGGTCTTGATTCGCTTGACGCTGCTG,6.69,–
GCCTAGCACAAAGAAAGGAAGTGGCCTGTGTGCTAGGTCTTGATTCGCTTGACGCTGCTG,2.71,–
GCCTAGCACAAAAAGAGGAAGTGAGCTTAGTGCTAGGTCTTGATTCGCTTGACGCTGCTG,8.51,–
GCCTAGCACAAAAAGAGGAAGAGGAGGAGGTGCTAGGTCTTGATTCGCTTGACGCTGCTG,–,5.1
GCCTAGCACAAAAAAAGGAAGTGAGAGCTGTGCTAGGTCTTGATTCGCTTGACGCTGCTG,–,6.29
GCCTAGCACAAAAAGAGGAAGTGGGGGAGGTGCTAGGTCTTGATTCGCTTGACGCTGCTG,8.59,–
GCCTAGCACAAAAAAGAGAAGTGGGGGAAGTGCTAGGTCTTGATTCGCTTGACGCTGCTG,5.77,–
GCCTAGCACAAAAAGAGGAAGGGGAAGAAGTGCTAGGTCTTGATTCGCTTGACGCTGCTG,–,6.26
GCCTAGCACAAAAGGAGGAAGTGGGGGGAGTGCTAGGTCTTGATTCGCTTGACGCTGCTG,–,6.01
